PubChem BioAssay AID770 (SRMLSC, 2007)
Screen size: about 3,300 compounds; fewer than 10 were called active.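 The calls were made as follows: active = growth inhibition above 90% in viable cell count at a single dose; inactive = growth inhibition below 90%.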 Not all results are given here.

Experiment: HT29 colon tumor cell growth inhibition, primary screen, imaging, high content imaging, 24 h, CellTiter-Glo (AID 770);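 as to condensed nuclei: share of cells whose nuclear area falls below control median minus 1.5 SD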
Conditions: HT29 cell number by imaging, at 10 µM, stronger effect = higher value; for condensed nuclei: measured here: percent cells with condensed nuclei
[1] = measured here: ATP CellTiter-Glo viability

| Compound | growth inhibition | growth inhibition [1] [%] | condensed nuclei [%] |
| --- | --- | --- | --- |
| CCCCCCn1c(O)c(C=NC2CCN(Cc3ccccc3)CC2)c(=O)[nH]c1=O | 3.03% (inactive) | 23.3 | 1.13 |
| CN1CC[C@@]23CCCC[C@@H]2[C@@H]1Cc1ccc(O)cc13 | -3.31% (inactive) | -18.2 | 4.84 |
| C=CCOC(=O)C1=C(C)OC(N)=C(C#N)[C@@]12C(=O)N(CC(N)=O)c1ccccc12 | 19% (inactive) | -1.1 | 5.52 |
| c1ccc2c(c1)[nH]c1cnccc12 | 36.4% (inactive) | 17.6 | 3.43 |
| Cc1c2ccncc2c(C)c2c1[nH]c1ccccc12 | 95.1% (active) | 46.4 | 18.1 |
| CCCCCCn1c(O)c(C=Nc2c(C)n(C)n(-c3ccccc3)c2=O)c(=O)[nH]c1=O | -5.94% (inactive) | -9.79 | 3.03 |
| CCOc1ccccc1-n1c(O)c(C=Nc2c(C)n(C)n(-c3ccccc3)c2=O)c(=O)[nH]c1=O | 100% (active) | -85.3 | 5.62 |
| Cn1c(O)c(C=NC2CCN(Cc3ccccc3)CC2)c(=O)n(C)c1=O | 26.8% (inactive) | 3.87 | 6.67 |
| C/C(Cl)=C/CC1(CN2CCCC2=O)C(=O)NC(=O)NC1=O | -10.6% (inactive) | -8.34 | 2.87 |
| Cc1c(N=Cc2c(O)n(CCc3ccccc3)c(=O)[nH]c2=O)c(=O)n(-c2ccccc2)n1C | 23.4% (inactive) | 16.4 | 7.53 |
